# A selection: hits, their analogues and other compounds. The true share with any hit is near 1.3%.
# EPAC2 antagonist = EPAC2 (human) antagonism; AID 720708; 0.18% of 360,000 active; Potency, µM (titrated, usually from 114 µM), for inactives: top-dose activity, negative = inhibition, actives largely listed as inhibitors; EPAC2 GEF exchange of Rap1B-BODIPY-GDP, fluorescence; also: % is scaled to controls: 0 for no effect and ±100 for the full control effect; nearly all actives have a fitted effect of over 45% in size
# EPAC2 ag = agonists of human EPAC2 (RAPGEF4); Potency, µM (top dose mostly 154 µM), for inactives: top-dose activation, actives largely listed as activators; 0.079% of 360,000 active; EPAC2 activation, biochemical qHTS; response scale: 100% = 6.5 mM cAMP response; also: nearly all actives have a fitted effect of over 50% in size
#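 qHTS, titration series. 100 nM EPAC2 / 250 nM Rap1B-BODIPY-GDP / 50 uM GDP; RT; ex 480/em 540 nm, 5-min reads to 30 min. Norm. to 6.5 mM cAMP = activation.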
# EPAC1 agonist = agonists of human EPAC1; EPAC1 agonist qHTS, biochemical assay; response scale: 100% = response to 6.5 mM cAMP; AID 720707; 0.073% of 360,000 active; O95398; Potency, µM (series often up to 154 µM), for inactives: at the top dose activation, hits mostly activators; also: nearly all actives have a fitted effect of over 60% in size
# Target sequence (O95398 whole entry, looked up): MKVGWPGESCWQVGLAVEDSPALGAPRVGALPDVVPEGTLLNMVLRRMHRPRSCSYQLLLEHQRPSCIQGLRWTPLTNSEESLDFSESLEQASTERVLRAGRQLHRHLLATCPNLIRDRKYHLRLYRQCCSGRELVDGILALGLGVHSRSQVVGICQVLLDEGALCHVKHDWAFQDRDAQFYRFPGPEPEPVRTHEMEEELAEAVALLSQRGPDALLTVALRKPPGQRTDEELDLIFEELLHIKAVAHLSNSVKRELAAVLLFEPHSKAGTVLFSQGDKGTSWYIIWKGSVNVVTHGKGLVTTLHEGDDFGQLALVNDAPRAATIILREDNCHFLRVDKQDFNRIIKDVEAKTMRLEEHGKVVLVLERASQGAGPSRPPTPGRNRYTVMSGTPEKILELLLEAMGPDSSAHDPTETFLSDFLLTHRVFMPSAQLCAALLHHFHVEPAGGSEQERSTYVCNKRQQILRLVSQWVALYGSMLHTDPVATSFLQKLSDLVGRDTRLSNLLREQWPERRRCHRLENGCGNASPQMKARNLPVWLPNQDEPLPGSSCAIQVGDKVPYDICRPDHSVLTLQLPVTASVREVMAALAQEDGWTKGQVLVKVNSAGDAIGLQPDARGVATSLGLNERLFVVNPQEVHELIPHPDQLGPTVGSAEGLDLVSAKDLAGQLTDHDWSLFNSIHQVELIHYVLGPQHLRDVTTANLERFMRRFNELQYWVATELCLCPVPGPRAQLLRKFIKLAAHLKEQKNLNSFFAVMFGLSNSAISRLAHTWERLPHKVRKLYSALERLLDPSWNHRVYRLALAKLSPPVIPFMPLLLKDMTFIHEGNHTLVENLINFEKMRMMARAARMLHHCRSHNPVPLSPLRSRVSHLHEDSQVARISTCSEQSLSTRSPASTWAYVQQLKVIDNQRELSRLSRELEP
#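 Nucleotide exchange assay: 100 nM EPAC1 with 250 nM Rap1B loaded with BODIPY-GDP and 50 uM GDP, room temperature. Fluorescence (480/540 nm) read every 5 min for 30 min; signal change normalized to 6.5 mM cAMP as full agonist.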
# EPAC1 antag = EPAC1 (human) antagonism; EPAC1 GEF assay, Rap1b-BODIPY-GDP exchange fluorescence; O95398; 0.14% of 360,000 active; Potency, µM (titrated, usually from 115 µM), inactives show top-dose activity change, negative = inhibition, usual class: inhibitors;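 also: plate controls were vehicle for no effect and positive control for full effect; nearly all actives have a fitted effect of over 50% in size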
# 12-LOX inh = inhibitors of human 12S-lipoxygenase ALOX12; P18054; purified 12hLO, xylenol orange hydroperoxide absorbance; Potency, µM (doses to about 108 µM), without a hit: at the top dose activity change, negative = inhibition, usual class: inhibitors; 1.1% of 580,000 active; AID 1671190; also: % is scaled to controls: 0 for no effect and ±100 for the full control effect
#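 Purified human 12hLO at 150 nM in 25 mM Hepes, 0.01% Triton X-100, pH 7.0, preincubated 15 min at room temperature with compound. Reaction started with 40 uM arachidonic acid, 30 min at room temperature. Hydroperoxide measured by Fe-xylenol orange, 573/405 nm absorbance ratio.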
# USP1-UAF1 inh = inhibitors of human USP1/UAF1 deubiquitinase | recombinant USP1/UAF1, Ub-Rhodamine cleavage fluorescence | 0.23% of 390,000 active | Potency, µM (titrated, usually from 57.1 µM), for the others: at the top dose activity change, negative = inhibition, hits mostly inhibitors; also: % is scaled to controls: 0 for no effect and ±100 for the full control effect; nearly all actives have a fitted effect of over 60% in size
#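 In this screen, compounds sit with the deubiquitinase complex (1nM) for 15 min at room temperature before Ub-Rho is added at 150nM final. Fluorescence rise is then followed for 6 reads every 60 seconds.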
# * = called active by the depositor; u = inconclusive; x = no result shown; ! = repeats disagree; [ ] = remark or other dose. Calls follow the shape of the dose curve; as a rule, active = well fitted curve in the direction sought with a large enough effect; inconclusive = small, poorly fitted or top-dose-only effect, or another doubt; inactive = no such curve, though single readings can be large; an effect the other way counts as inactive or inconclusive. Potency is read from the fitted curve at half-maximal effect.
SMILES,EPAC2 antagonist,EPAC2 ag,EPAC1 agonist,EPAC1 antag,12-LOX inh,USP1-UAF1 inh
CNC(=S)N(C)Cc1ccccc1Br,x,x,x,x,-4%,x
CCOc1cc2ccccc2cc1C(=O)Nc1ccc2oc(C)nc2c1,x,x,x,x,13%,x
O=C(NC(=S)Nc1ccc(Oc2ccc(Cl)cc2)cc1)c1ccccc1,-1%,2%,14%,u,8.9µM*,-18%
Fc1ccc(CSc2ncccn2)cc1,x,x,x,x,-25%,x
O=C(Nc1ccccc1)C1CC(=O)N(Cc2ccco2)c2nc3ccccc3n21 (centres undefined),x,x,x,x,-3%,x
Cc1ccc(NNC(=S)Nc2ccc(C(C)C)cc2)c(C)c1,u,-4%,6%,-22%,35µM*,-9%
CC(C)NC(=S)N/N=C/C1=CCC2CC1C2(C)C (centres undefined),-12%,2%,-1%,-9%,35µM*,-17%
Cc1ccc(S(=O)(=O)N2[C@@H](c3ccc(Cl)cc3)C(C(=O)O)=CC[C@H]2c2ccc(C(C)C)cc2)cc1,u,-7%,-13%,50µM*,u,-13%
S=C(Nc1ccccn1)Nc1ccccc1Cl,-9%,6%,-5%,-3%,35µM*,-8%
O=C(CSc1nnc(-c2cccnc2)n1C1CC1)c1cc2cc(Cl)ccc2o1,x,x,x,x,25µM*,x
Cc1cccc2c(C(=O)O)cc(-c3cccs3)nc12,x,x,x,x,-22%,x
O=C(O)Cn1cc(-c2ccccc2)ncc1=O,x,x,x,x,-109%,x
COC(=O)CN1C(=S)N(c2ccc(OC)cc2)C(=O)/C1=C/c1ccc(OC)cc1,1%,3%,-1%,-7%,0%,-21%
CN(C)CCCNc1cc(N2CCN(C3CCCCC3)CC2)c2noc3c2c1C(=O)c1ccccc1-3,x,x,x,x,7%,u
Cc1ccc(C(=O)O)cc1N1C(=O)c2cccc3c([N+](=O)[O-])ccc(c23)C1=O,-5%,-1%,-14%,-22%,5µM*,u
CN1CC=C2C(C#N)=C(N)C(C#N)(C#N)C(c3ccsc3)C2C1 (centres undefined),-25%,u,63µM*,u,19%,-16%
COc1cc2c(cc1OC)C(C[C@H]1CN(C(=O)c3ccco3)CC[C@H]1CC(=O)O)=NCC2,x,x,x,x,56µM*,x
Cc1ccc(S(=O)(=O)Nc2ccc3cc([N+](=O)[O-])ccc3c2[N+](=O)[O-])cc1,50µM*,-5%,-2%,79µM*,22µM*,-19%
CCN(CC)c1ccc(NC(=O)CCCOc2cccc(C)c2)cc1,-13%,-3%,-6%,-6%,40µM*,-9%
CCCCNC(=O)c1cc(-c2ccc(OC)cc2OC)nc2ccccc12,x,x,x,x,44%,x
NNc1nc2ccc(F)cc2s1,-1%,-10%,15%,-12%,6.3µM*,-18%
CC(C)Oc1ccc(/C=N/NC(N)=S)cc1,3%,0%,-6%,3%,u,-19%
S=C(Nc1ccc(N2CCOCC2)cc1)Nc1ccc2nc(-c3ccco3)c(-c3ccco3)nc2c1,0%,18%,5%,u,-4%,25µM*
CCN(CCCNC(=O)Cn1nc(Cc2ccncc2)c2ccccc2c1=O)c1cccc(C)c1,x,x,x,x,-11%,x
Cc1ccc(-c2cc(C(=O)N3CCN(C(=O)C4CC4)CC3)c3ccccc3n2)o1,x,x,x,x,22µM*,x
SMILES,EPAC2 antagonist,EPAC2 ag,EPAC1 agonist,EPAC1 antag,12-LOX inh,USP1-UAF1 inh
COc1ccc(C(C(=O)NCc2ccccc2)n2c(=O)c(-c3ccco3)nc3ccccc32)cc1 (centres undefined),-1%,16%,8%,-22%,40µM*,x
CCC1CCCCN1C(=O)CCc1ccsc1 (centres undefined),x,x,x,x,3%,x
NC(=O)c1sc2nc3c(c(-c4ccco4)c2c1N)CCCC3,-14%,1%,11%,7%,-14%,-15%
NS(=O)(=O)c1ccc(CNC(=O)/C=C/c2ccco2)cc1,3%,2%,-6%,-10%,2%,2%
O=C1C(Cl)=C(NCCc2ccccc2)C(=O)c2ccccc21,-6%,8%,14%,u,4µM*,u
Oc1ccc(Nc2nc(-c3ccccc3O)nc3ccccc23)cc1,7%,12%,-1%,6%,28µM*!,-25%
CC1CCN(C(=O)CCC[C@H]2NC[C@@H]3C[C@H]2CN(Cc2ccccc2)C3)CC1,x,x,x,x,10µM*,x
O=C1NN(c2cccc(Br)c2)C(=O)/C1=C/c1ccc(-c2cc([N+](=O)[O-])ccc2O)o1,40µM*,-14%,-6%,-17%,x,-8%
O=S1(=O)CC/C(=N\Nc2ccccc2)c2ccsc21,-18%,0%,7%,1%,35µM*,-15%
S=C(NCCc1ccccc1)Nc1ccc(Cl)cc1Cl,-2%,14%,19%,-7%,u,-11%
COc1ccc2c(c1)CC/C(=C/c1cc(OC)c(OC)c(OC)c1)C2=O,7%,7%,2%,7%,19%,-16%
Cc1ccnc(NC(=O)c2ccc3nc(C)c(C)nc3c2)c1,x,x,x,x,19%,x
CN(C)CCCSc1nc(N2CCOCC2)c2c(c1C#N)CCCC2,x,x,x,x,0.5µM*,x
C#CCN(C[C@@H]1[C@@H](OC(=O)Nc2cccs2)[C@@H](OC(=O)Nc2cccs2)Cn2c(=O)n(CCCCCC)c(=O)n21)S(=O)(=O)c1ccc(C)cc1,-5%,22%,-14%,-23%,10µM*,-4%
CN1CCN(C(=O)c2cccnc2-c2nc3ccccc3s2)CC1,x,x,x,x,32µM*,x
O=C(CSc1ccc2ccccc2c1)c1ccc2c(c1)CCC2,x,x,x,x,35µM*,x
C=CCn1c(CCc2cc(C(C)(C)C)c(O)c(C(C)(C)C)c2)n[nH]c1=S,u,-10%,4%,u,35µM*,-16%
Cc1nc(SCCO)c([N+](=O)[O-])[nH]1,12%,7%,-10%,3%,25µM*,-18%
COc1ccc(-c2c3c(=O)n(CCCN4CCOCC4)ccc3nc3nc(C)nn23)cc1,x,x,x,x,-23%,x
COc1cc(C(=O)/C=C/c2cc(Br)c(O)c(OC)c2)ccc1OCC(=O)O,x,x,x,x,10µM*,x
O=C(O)c1[nH]c2ccccc2c1C(c1c(F)cccc1Cl)c1c(C(=O)O)[nH]c2ccccc12,-3%,-2%,-9%,u,0%,-22%
CCCn1cc(-c2ccnc(NC3CCN(Cc4ccccn4)CC3)n2)c(C)n1,x,x,x,x,62%,x
COc1ccc(-c2cc3ccc(OCC#N)cc3oc2=O)c(OC)c1,x,x,x,x,0%,x
